Screening data deposited in PubChem by National Center for Advancing Translational Sciences (NCATS).
AmpC inh no detg – AmpC beta-lactamase inhibition without detergent; AmpC nitrocefin hydrolysis, absorbance 480 nm, 0.0001% Triton; Potency, µM (series often up to 57.1 µM), for the others: top-dose activity change, negative = inhibition, most hits filed as inhibitors; 0.52% of 330,000 active;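 also: plate controls were no compound for no effect and no enzyme for full effect; nearly all actives have a fitted effect of over 20% in size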
Target sequence (P00811 whole entry, looked up): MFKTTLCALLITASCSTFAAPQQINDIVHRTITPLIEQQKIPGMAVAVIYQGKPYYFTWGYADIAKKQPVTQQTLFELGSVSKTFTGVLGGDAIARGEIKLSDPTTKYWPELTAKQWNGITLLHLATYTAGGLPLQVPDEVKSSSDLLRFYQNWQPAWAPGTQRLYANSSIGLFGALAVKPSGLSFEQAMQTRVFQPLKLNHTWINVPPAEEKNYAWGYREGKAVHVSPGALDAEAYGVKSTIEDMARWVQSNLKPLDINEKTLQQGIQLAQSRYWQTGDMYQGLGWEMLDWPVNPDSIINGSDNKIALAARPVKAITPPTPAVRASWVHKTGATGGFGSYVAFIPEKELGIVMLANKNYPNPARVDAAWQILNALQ
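AmpC (5.3 nM in the dispensed reagent) in 20 mM phosphate pH 7.0 with 0.01% (detergent screen) or 0.0001% Triton X-100 was preincubated with compounds for 15 min at room temperature. Nitrocefin was then added from an 800 uM solution, and hydrolysis was followed at 480 nm.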
AmpC detergent – blocks E. coli AmpC beta-lactamase in detergent assay. AmpC hydrolysis of nitrocefin, absorbance 480 nm, 0.01% Triton. Potency, µM (series often up to 114 µM), for the others: at the highest dose activity change, negative = inhibition, actives largely listed as inhibitors. 0.041% of 370,000 active. AID 485294;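 also: 0% = no-compound wells and -100% = no-enzyme wells; nearly all actives have a fitted effect of over 25% in size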
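AmpC (5.3 nM in the dispensed reagent) in 20 mM phosphate pH 7.0 with 0.01% (detergent screen) or 0.0001% Triton X-100 was preincubated with compounds for 15 min at room temperature. Nitrocefin was then added from an 800 uM solution, and hydrolysis was followed at 480 nm.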
Pf growth 96h – P. falciparum growth inhibition at 96 hours. P. falciparum luciferase reporter growth, 96 h. Potency, µM (top dose mostly 28.7 µM), for the others: at the highest dose activity change, negative = inhibition, most hits filed as inhibitors. 6.9% of 320,000 active. AID 504834
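Two-generation exposure (96 h) targets delayed-death phenotype. Reporter parasites carrying integrated firefly luciferase, in red cells at 2% hematocrit and 0.05% parasitemia final, kept at 37 C, 5% CO2; luminescence loss indicates inhibition.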
Pf growth 48h – inhibits P. falciparum growth in the first generation, 48 h; Potency, µM (series often up to 28.7 µM), inactives show at the highest dose activity change, negative = inhibition, usual class: inhibitors; 5.9% of 310,000 active; P. falciparum luciferase growth in erythrocytes, 48 h
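A one-generation exposure of luciferase-tagged malaria parasites in RPMI 1640/Albumax erythrocyte culture, 37 C and 5% CO2. Inhibition is inferred from decreased luminescence after adding detection reagent.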
HCV inh – blocks hepatitis C virus | Potency, µM (titrated, usually from 41.8 µM), for the others: at the top dose activity change, negative = inhibition, actives largely listed as inhibitors | AID 651820 | Huh7.5.1 HCVcc-Cre infection, luciferase reporter, 44 h | 3.4% of 340,000 active
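Seed cells (1,000/well) for 4 h; treat with compound and infect with HCVcc-Cre, moi about 0.5. Incubate 44 h, then detect luciferase activity.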
AMA1 RON2 block – inhibitors of Plasmodium falciparum AMA1-RON2 interaction. AlphaScreen AMA1-biotinylated RON2 peptide binding. AID 720542. 0.2% of 360,000 active. Potency, µM (titrated, usually from 58.2 µM), without a hit: at the top dose activity change, negative = inhibition, usual class: inhibitors;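 also: 0% = vehicle wells and -100% = peptide control; nearly all actives have a fitted effect of over 45% in size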
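AMA1 (3D7) with his tag at 25 nM final met compounds first, then biotinylated RON2 peptide at 25 nM; detection used donor plus acceptor beads, 10 µg/mL apiece, read by AlphaScreen after 30 min at room temperature.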
An asterisk follows results filed as active; ? = inconclusive; · = not tested or not shown. An excerpt weighted towards active compounds, which were near 11% of everything screened. Calls follow the shape of the dose curve; as a rule, active = well fitted curve in the direction sought with a large enough effect; inconclusive = small, poorly fitted or top-dose-only effect, or another doubt; inactive = no such curve, though single readings can be large; an effect the other way counts as inactive or inconclusive. Unless noted, % is scaled to controls: 0 for no effect and ±100 for the full control effect; potency is read from the fitted curve at half-maximal effect.

SMILES	AmpC inh no detg	AmpC detergent	Pf growth 96h	Pf growth 48h	HCV inh	AMA1 RON2 block
CCc1cccc(C)c1NS(=O)(=O)c1ccc2c(c1)NC(=O)C(C)C(=O)N2 (stereo unspecified)	·	4%	·	·	·	·
Cc1ccc(NC(=S)N/N=C/c2c(C)nn(-c3ccccc3)c2N2CCCC2)cc1	-31%	-11%	?	12µM*	?	26%
COc1ccc(-n2nnc(C(=O)Nc3ccccc3F)c2N)cc1	·	1%	·	·	·	·
O=C1CSC(c2cn(-c3ccccc3)nc2-c2cccs2)N1Cc1ccccc1 (stereo unspecified)	-4%	-4%	2%	·	·	·
Cc1cc(C)cc(NC(=O)CN2C(=O)COc3ccc(S(=O)(=O)N4CCCC4)cc32)c1	-44%	2%	?	0%	36%	-4%
COc1ccc(CNc2ncnc3c2[nH]c2cc(OC)c(OC)cc23)cc1	85%	-7%	1.7µM*	2.1µM*	?	-24%
Cc1ccc2c(c1)c1c(n2CC(O)CN2CCCCCC2)CCCC1 (stereo unspecified)	42%	1%	20%	8.3µM*	10µM*	-16%
CN(CC(=O)NCCC1=CCCCC1)S(=O)(=O)c1ccc2c(c1)CCC(=O)N2	3.2µM*	?	3.3µM*	?	-9%	7%
CC1=NN(/C(=N\c2nnc(C)s2)Nc2ccc(C)cc2)[C@H](c2ccc(C)cc2)S1	53%	-5%	?	10µM*	-24%	11%
COc1ccc(-c2nc(C#N)c(N3CCc4ccccc4C3)o2)cc1OC	104%	-2%	-24%	1%	11µM*	-22%
COc1ccc(Cl)cc1C(=O)NCc1nnnn1-c1ccccc1	·	18%	·	·	·	·
COC(=O)c1[nH]c2ccccc2c1NC(=O)CN1CCN(C/C=C/c2ccccc2)CC1	77%	-14%	86%	·	11µM*	-5%
COc1ccc(OC)c(NC(=O)CC2SC(=Nc3ccc(F)cc3)N(CCC3=CCCCC3)C2=O)c1 (stereo unspecified)	-41%	?	4.1µM*	?	?	-27%
O=C(NCc1ccccc1)C1CCCN(S(=O)(=O)c2cccc3nsnc23)C1 (stereo unspecified)	-5%	-13%	?	6%	17%	-5%
Cc1ccc(Cl)cc1NC(=O)NCc1cccn1Cc1ccc(F)cc1	·	-9%	·	·	·	·
COc1cccc(CNC(=O)COc2cc(=O)n(C)c3ccccc23)c1	·	3%	·	·	·	·
CC1(C)O[C@H]2[C@@H](O1)[C@@H](C(=O)Nc1ccccc1O)O[C@@H]1OC(C)(C)O[C@@H]12	·	16%	·	·	·	·
CCOc1ccc(CCNC(=O)CSc2nnnn2-c2ccccc2Cl)cc1OCC	·	5%	·	·	·	·
COc1cc(OC)cc(-c2c(-c3cccs3)c3cc(-c4ccc5cc[nH]c5c4)ccc3n2C)c1	-32%	5%	?	10µM*	4.5µM*	0%
Cc1ccc(C(=O)Nc2ccc(S(=O)(=O)N3CCc4ccccc4C3)cc2)o1	-29%	4%	·	13µM*	?	-5%
CCOC(=O)c1c(NC(=O)CSc2c[nH]c3ccccc23)sc2c1CCCC2	-31%	?	-91%	-4%	11µM*	-25%
Brc1ccc(CNCCCSc2nnnn2-c2ccccc2)cc1	·	16%	·	·	·	·
O=C(NC(=O)N1CCN(C(c2ccccc2)c2ccccc2)CC1)c1ccccc1	-11%	-2%	?	13µM*	?	-1%
